WT yeast gro inh: growth inhibition of WT yeast, mitochondrial fusion screen. mitochondrial fusion phenotypic screen, WT strain. inhibition, % at 10 µM. 190,000 tested, 2.1% active; in the data active = inhibition above about 58%; tested in S. cerevisiae
Lmaj promast: reduces viability of Leishmania major promastigotes. resazurin fluorescence viability. 200,000 tested, 9% active. inhibition, % at 10 µM; in the data active = inhibition above about 50%;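 also: promastigotes grown with compound for 44 hours at 28 °C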
Calpain2 inh: blocks pig calpain II enzyme activity; purified calpain II, fluorogenic peptide substrate, 30 min; inhibition, % at 16 µM; 220,000 tested, 0.37% active;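 active = inhibition above about 50%, limit read from the data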
Cl transport mod: modulates chloride dependent transport by human KCC2; Q9H2X9; KCC2 cells, thallium flux FluoZin-2 fluorescence; B-score of Tl+ flux slope (higher = more flux/activation; lower = inhibition) at 10 µM; 190,000 tested, 2.2% active;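 active = thallium flux slope and its plate-corrected score both differing from the plate sample mean at a set confidence after two filtering rounds, in either direction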;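 also: slope of fluorescence scaled to starting intensity during 10 to 20 s after thallium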
Target sequence (Q9H2X9 whole entry, looked up): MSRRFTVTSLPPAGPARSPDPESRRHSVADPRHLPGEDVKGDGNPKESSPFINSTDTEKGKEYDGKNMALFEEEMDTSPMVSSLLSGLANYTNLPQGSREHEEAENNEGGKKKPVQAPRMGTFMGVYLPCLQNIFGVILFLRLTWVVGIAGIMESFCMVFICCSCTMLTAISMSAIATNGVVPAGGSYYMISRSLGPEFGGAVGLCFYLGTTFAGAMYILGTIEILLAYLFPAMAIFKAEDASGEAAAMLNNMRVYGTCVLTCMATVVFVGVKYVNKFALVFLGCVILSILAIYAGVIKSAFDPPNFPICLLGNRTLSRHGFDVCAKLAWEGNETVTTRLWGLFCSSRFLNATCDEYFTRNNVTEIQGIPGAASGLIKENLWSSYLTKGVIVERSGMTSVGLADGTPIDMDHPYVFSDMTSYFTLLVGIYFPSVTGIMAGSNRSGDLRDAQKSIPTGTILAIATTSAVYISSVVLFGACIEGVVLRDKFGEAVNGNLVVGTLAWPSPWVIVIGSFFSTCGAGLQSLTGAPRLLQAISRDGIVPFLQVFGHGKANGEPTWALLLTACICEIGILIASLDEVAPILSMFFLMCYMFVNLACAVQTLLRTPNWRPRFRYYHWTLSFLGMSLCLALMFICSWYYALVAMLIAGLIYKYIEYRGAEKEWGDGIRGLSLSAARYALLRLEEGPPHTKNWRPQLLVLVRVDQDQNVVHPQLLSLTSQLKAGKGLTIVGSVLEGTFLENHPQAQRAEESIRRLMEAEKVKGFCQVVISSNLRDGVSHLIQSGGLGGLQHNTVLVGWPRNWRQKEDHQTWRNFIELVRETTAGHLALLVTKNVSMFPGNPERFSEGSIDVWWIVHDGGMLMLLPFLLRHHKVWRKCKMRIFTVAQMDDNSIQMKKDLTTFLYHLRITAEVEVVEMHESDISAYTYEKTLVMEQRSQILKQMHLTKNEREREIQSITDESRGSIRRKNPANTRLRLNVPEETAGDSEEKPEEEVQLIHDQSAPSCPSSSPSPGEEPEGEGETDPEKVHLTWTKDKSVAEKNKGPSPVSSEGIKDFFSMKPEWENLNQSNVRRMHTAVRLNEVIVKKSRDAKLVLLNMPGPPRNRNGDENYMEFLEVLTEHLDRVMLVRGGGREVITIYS
ROMK primary: human ROMK K+ channel modulation, primary screen | P48048 | Tet-inducible ROMK, thallium flux fluorescence; actives lie on both sides | B-score at 10 µM | 130,000 tested, 2% active | AID 1918;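 active = signal ratio slope over the read window, or its plate-corrected B-score, at least 3 SD from the plate mean, either direction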;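 also: B-score of the F/F0 ratio slope over 7 to 12 s after thallium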
A number is an active result; i = inactive; nt = no result shown. Rows were chosen to be rich in hits. Some 12% of all compounds tested hit in one or more screens of this group.

SMILES	WT yeast gro inh	Lmaj promast	Calpain2 inh	Cl transport mod	ROMK primary
CCN(CC)c1ccc(NC(=O)c2ccco2)c(C)c1	i	i	i	i	nt
COC(=O)c1ccc(Cn2nc(C)c(Cl)c2C)o1	i	i	i	i	nt
O=C(NC1CC1)C1=C[C@@H](C2CCCCC2)C[C@@H](OCc2ccc(CO)cc2)O1	i	98	i	i	nt
COC(=O)c1c(NC(=O)COC(=O)c2ccc(NC(=O)CC#N)cc2)sc2c1CCCCC2	i	i	i	i	i
O=C(O)/C=C/C(=O)Nc1ccccc1SC(F)(F)C(F)(F)C(F)(F)F	i	i	i	i	i
CCOC(=O)c1cc(-c2ccccc2)nc2nc(N3CCCCC3)sc12	i	72	i	i	i
Cc1nc(=O)c(-c2ccccc2)c(C)n1CCCO	i	i	i	i	nt
N#Cc1cc2c(nc1SCc1ccncc1)CCC2	i	i	i	i	nt
Cc1cc2nc(-c3ccc(NC(=O)C(C)C)cc3)oc2cc1C	i	90	i	i	i
Clc1ccc(OCCN2CCOCC2)cc1Cl	i	86	i	i	nt
COc1ccc2cc(C(c3nnnn3Cc3ccccc3)N3CCCCCC3)c(=O)[nH]c2c1 (configuration not stated)	nt	i	nt	i	nt
COCC(=O)Nc1ccccc1-c1ccccc1	i	i	i	i	i
Cc1ccc(C2CC(=O)N3CN(Cc4ccco4)CSC3=C2C#N)cc1 (configuration not stated)	i	i	i	i	nt
Cc1ccc(/C=N/N2C(=O)c3ccccc3NC2c2ccc(C)cc2)cc1 (configuration not stated)	i	i	i	i	nt
O/N=C(\c1ccc(Cl)cc1Cl)c1ncc(C(F)(F)F)cc1Cl	85	i	i	i	i
O=[N+]([O-])c1ccccc1-c1ccc(/C=N/n2cnnc2)o1	i	i	i	i	i
COc1ccc(S(=O)(=O)Oc2ccc3ccccc3c2)cc1	60	i	i	i	i
O=S(=O)(Nc1nc2ccccc2nc1N1CCc2ccccc2C1)c1ccc(Cl)cc1	i	57	i	i	nt
COc1cc(C(=O)O/N=C(\N)c2ccc([N+](=O)[O-])cc2)cc(OC)c1OC	i	56	i	i	i
CN(NC(=O)c1ccc(Cl)cc1)c1cccc(Cl)n1	i	i	i	i	nt
Cn1c(N)c(N=Nc2ccc(S(N)(=O)=O)cc2)c(=O)n(C)c1=O	nt	nt	i	i	nt
Cn1cc(-c2nnc(-c3ccccc3)o2)c2ccccc21	i	i	i	i	nt
COc1cc(/C=C(\C#N)C(=O)Nc2cccc3ncccc23)ccc1O	i	100	i	i	i
COCc1nnc(NC(=O)c2cc(OC)c(OC)cc2[N+](=O)[O-])s1	i	i	i	i	i
CNC(=S)n1cnc(N)n1	nt	nt	i	i	nt
SMILES	WT yeast gro inh	Lmaj promast	Calpain2 inh	Cl transport mod	ROMK primary
O=C(C1CCN(C2CC(=O)N(c3cccc(Cl)c3)C2=O)CC1)N1CCCC1 (configuration not stated)	i	i	i	i	nt
O=[N+]([O-])c1ccc(Oc2ccc(S(=O)(=O)Nc3ccccc3)cc2)cc1	i	65.6	i	i	nt
OC1CCCN(Cc2nc(Cc3ccccc3Cl)no2)C1 (configuration not stated)	i	i	i	i	i
Cc1ccc(NC(=O)CCSCCC(=O)Nc2ccc(C)c(C)c2)cc1C	i	i	i	i	nt
CCN(Cc1ccccc1)S(=O)(=O)c1cc(C(=O)NC(C)C2CC3CCC2C3)ccc1OC (configuration not stated)	i	84	i	i	i
COc1ccc(OCC(=O)Nc2ccc3c(c2)nc(CCN2CCOCC2)n3C)cc1	i	52.1	i	i	i
Cc1cc(C)c(C(=O)N2CCCC(CNC(=O)C3(c4ccc(Cl)cc4)CC3)C2)c(=O)[nH]1 (configuration not stated)	i	i	i	i	i
Cc1cccc(CN2CCC(CNC(=O)CSc3cc(=O)n(C)c4cc(Cl)ccc34)CC2)c1	nt	nt	i	i	nt
Cc1ccc(C2CC(c3cccs3)=NN2C(=O)c2ccc(Br)o2)cc1 (configuration not stated)	64	i	i	nt	i
Cc1ccnc(N=Cc2c(O)ccc3oc4c(c23)CCCC4)c1	i	90	i	i	i
C=CCn1c(SCC(=O)N2CC(=O)Nc3ccccc32)nc2scc(-c3ccccc3)c2c1=O	i	94	i	i	nt
Nc1nc(NCc2ccccc2)nc(-c2ccccc2)n1	i	i	i	i	nt
CCC(=O)N1CCc2cc(Br)cc(S(=O)(=O)NCCN3CCCCC3CC)c21 (configuration not stated)	i	i	i	i	i
CCCCCCNCc1ccc(Br)cc1	i	86.1	i	i	nt
COC(=O)N/N=C/c1cn(Cc2ccccc2Cl)c2ccccc12	i	75	i	i	i
COc1ccc(C(=O)CCc2nc3ccccc3s2)cc1	i	i	i	i	i
COc1ccc(NC(=O)N2CCCC2C(=O)NCc2ccc(C)cc2)cc1 (configuration not stated)	i	i	i	i	i
CCOc1ccc2nc(NC(=O)C3CCCN(S(=O)(=O)c4cccs4)C3)sc2c1 (configuration not stated)	i	55	i	nt	nt
CCCCC1CCC(C(=O)OCC(=O)Nc2ccc(S(N)(=O)=O)cc2)CC1 (configuration not stated)	i	52	i	i	nt
CCOc1ccc2nc(N/C(N)=N/C(=S)Nc3ccc(OC)cc3)nc(C)c2c1	i	71.9	i	i	i
CN(C)CC(C(=O)c1ccccc1)c1ccccc1 (configuration not stated)	77	100	i	i	nt
CCOC(=O)C1(CCOC)CCN(Cc2ccc(C3CCCCO3)s2)CC1 (configuration not stated)	i	i	i	nt	i
Cc1cccc(/C=C/C(=O)c2ccc(N3CCOCC3)cc2)c1	i	i	53.3	i	i
COc1ccc(C2c3ccsc3CCN2C(=O)C(C)(C)C)cc1 (configuration not stated)	nt	nt	i	i	nt
COC(=O)c1ccc(NC(CC(C)C)C(=O)OC)c([N+](=O)[O-])c1 (configuration not stated)	i	52.0	i	i	i
Cc1noc(C)c1S(=O)(=O)NCCN1CCN(c2ccccc2)CC1	i	i	i	nt	i
O=C(c1ccc(Cn2c(=O)[nH]c3ccccc3c2=O)cc1)N1CCN(c2ccc(F)cc2)CC1	i	92	i	nt	i
O=C(CNc1n[nH]c(=O)[nH]c1=O)N/N=C/C1CC=CCC1 (configuration not stated)	nt	nt	i	i	nt
CCOC(=O)C(Oc1ccc2c(-c3ccccc3)cc(=O)oc2c1)c1ccccc1 (configuration not stated)	i	78	i	i	i
Cc1onc(-c2c(F)cccc2Cl)c1C(=O)OCC(=O)c1c[nH]c2ccccc12	nt	nt	i	i	nt

Screening results deposited in PubChem BioAssay by several laboratories.
